The structures appear in SMILES notation. Whole data set: some 110,000 compounds, median “z-score” near -0.1, cut for the highest 2% near 2. For the sample, the highest values were picked, then their nearest neighbours and some compounds at random. Activity calls are given as the source filed them.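 Rule for the calls: active = z-score in the third read window above 3 or below -3; inactive = the rest.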

Here are results for 112 compounds from PubChem BioAssay AID488969 (Vanderbilt High Throughput Screening Facility, 2010).

For the experiment, the target named is Metabotropic glutamate receptor 8 (Rattus norvegicus) (UniProt P70579). The experiment in a line: rat mGluR8 modulators via GIRK flux, primary screen, cell-based, thallium flux, HTS (AID 488969). The note with it: HEK293 rat mGluR8, GIRK (G protein-gated inwardly rectifying potassium channel) thallium flux, FluoZin2; at 10 µM; stronger effect = higher value; submaximal glutamate (EC20) added with thallium.
Sequence of Metabotropic glutamate receptor 8 (Rattus norvegicus) (P70579 whole entry, looked up): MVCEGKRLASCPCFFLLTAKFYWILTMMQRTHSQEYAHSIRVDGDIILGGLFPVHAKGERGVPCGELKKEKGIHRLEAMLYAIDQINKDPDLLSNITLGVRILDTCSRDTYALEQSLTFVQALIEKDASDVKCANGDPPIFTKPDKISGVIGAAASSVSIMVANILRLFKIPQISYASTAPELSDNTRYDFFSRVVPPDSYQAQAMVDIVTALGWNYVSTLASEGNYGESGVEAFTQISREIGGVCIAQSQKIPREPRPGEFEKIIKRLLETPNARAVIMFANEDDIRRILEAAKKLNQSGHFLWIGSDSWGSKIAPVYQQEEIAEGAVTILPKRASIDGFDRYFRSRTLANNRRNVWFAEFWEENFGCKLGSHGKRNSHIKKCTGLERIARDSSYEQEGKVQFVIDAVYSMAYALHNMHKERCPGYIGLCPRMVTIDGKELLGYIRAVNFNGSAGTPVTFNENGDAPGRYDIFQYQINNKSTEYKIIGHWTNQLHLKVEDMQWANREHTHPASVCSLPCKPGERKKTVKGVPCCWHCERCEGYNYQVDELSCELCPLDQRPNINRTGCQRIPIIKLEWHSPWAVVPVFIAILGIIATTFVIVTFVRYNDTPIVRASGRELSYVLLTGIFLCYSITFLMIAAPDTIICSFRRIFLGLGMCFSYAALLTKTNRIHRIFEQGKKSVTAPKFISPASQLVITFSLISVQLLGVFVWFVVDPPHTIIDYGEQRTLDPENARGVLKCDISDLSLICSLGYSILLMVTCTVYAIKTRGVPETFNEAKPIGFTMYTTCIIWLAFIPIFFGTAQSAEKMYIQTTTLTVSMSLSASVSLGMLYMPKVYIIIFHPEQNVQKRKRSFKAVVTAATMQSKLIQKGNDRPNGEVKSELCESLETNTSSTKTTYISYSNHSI
For `O=C(NC(=S)NCc1ccccc1)c1ccccc1F`, the z-score was 1.93.
To `Cc1ccc(-n2c(N)c(C(=O)NCc3ccco3)sc2=S)cc1` belongs -0.322; to `CCn1c(N)c(C(=O)NCc2ccco2)sc1=S`, 4.44 (active); to `COc1ccc(CO/N=C/c2c(C)[nH]c(=O)[nH]c2=O)cc1`, 3.36 (active).
Then `C=CCN(CC=C)C(=S)NC(=O)c1ccc(OC)c(Br)c1`, with 15.4 (active); and `Cc1cccc(NC(=S)NNC(=O)c2ccco2)c1`, with 0.0496; and `Cc1ccc(-c2nc3cnccn3c2Nc2c(C)cccc2C)o1`, with -0.399.
Regarding `Cc1ccc(-c2cnc(NC(=O)CCC(=O)N(C)Cc3ccccc3)n2C)cc1`, the z-score was -0.765.
To `COC(=O)C1=CNC=C(C(=O)OC)C1c1ccccc1Cl` belongs -1.54; to `S=C(NCCc1ccccc1)Nc1ccc(Cl)cc1Cl`, 1.43.
Take `CCOC(=O)CC1=C(C(=O)OCC)C(c2cccs2)C(C#N)=C(N)O1` (configuration not stated): the z-score is 3.6 (active).
To `O=C1OCCC1Sc1nc2ccccc2n1Cc1ccccc1` (configuration not stated) belongs -1.37.
To `Cn1c(SCC(=O)c2ccc(F)cc2)nnc1-c1ccccc1N` belongs -0.0125; to `COc1ccc(CNC(=O)CCCOc2cc(=O)n(C)c3ccccc23)cc1`, 0.0421.
To `CCOC(=O)N1CCC(n2c(=S)[nH]c3ccccc3c2=O)CC1` belongs 0.582; to `COc1cc(NC(=O)CSCc2cnn(-c3ccccc3)c2-n2cccc2)cc(OC)c1`, 7.86 (active).
On to `Cc1cc([N+](=O)[O-])ccc1NC(=O)Cc1ccc(F)cc1`, for which the z-score was -0.108.
Then `O=C(NNC(=O)[C@@H]1CCCC[C@@H]1C(=O)O)c1cccs1`, with 0.534; and `O=C(Nc1ccc(F)cc1)c1ccccc1`, with -0.000317.
Then `O=C(Cc1cccs1)Nc1cccnc1`, with 3.36 (active); and `Cc1ccc(-c2n[nH]c(=S)n2/N=C/c2ccc(C)o2)cc1`, with -1.27; and `Cn1c(NC(=O)c2cccs2)c(-c2cccs2)c(=O)c2ccccc21`, with 0.899.
To `CN1CCN(S(=O)(=O)c2cccc(S(=O)(=O)c3cccc(S(=O)(=O)N4CCN(C)CC4)c3)c2)CC1` belongs 14 (active); to `Clc1ccc2c(c1)C(C1=NCCN1)c1ccccc1CS2` (configuration not stated), 0.865.
For the compound `CC1CCCN(c2nc(-c3cccnc3)nc3scc(-c4ccccc4)c23)C1` (configuration not stated), the z-score is -0.0274.
As to `CCn1c(CCn2ccnc2C)n[nH]c1=S`, the z-score is 0.253.
`Cc1csc2nc(CNS(=O)(=O)N(C)C)cn12`: the z-score was -0.402.
Turning to `COc1ccc(C(=O)n2nc(C)cc2C)cc1OC`, the z-score was -0.221.
Then `O=C(CSCc1cccc(Br)c1)N=Nc1c(O)[nH]c2ccccc12`, with -0.113.
To `O=C(NCc1cccs1)c1cccnc1C(=O)O` belongs 5.74 (active).
To `O=C(CN1CCOCC1)Nc1ccc(OCc2ccccc2)cc1` belongs 0.323; to `O=C(NNC1=NCCCCC1)c1ccccc1`, -0.78; to `Cn1c(=O)[nH]c(=O)c2c1nc(NCCCn1ccnc1)n2Cc1ccc(F)cc1`, 0.613.
`O=C(Nc1ccccc1C(=O)NCc1ccccc1)c1ccccc1`: the z-score was -0.543.
Then `O=C(CSc1n[nH]c(-c2ccco2)n1)Nc1sc2c(c1C(=O)Nc1ccccc1)CCCC2`, with -0.294.
For `Nc1nc(NCc2ccccc2)nc(NCc2ccccc2)c1[N+](=O)[O-]`, the z-score is -0.14.
To `CN1CCN(C(=O)c2ccc3c(=O)n(Cc4ccco4)c(=S)[nH]c3c2)CC1` belongs 0.757.
With `CNC(=S)N/N=C(\C)c1ccc(C)c(C)c1`, the z-score is 1.2.
To `Brc1ccccc1-c1nnc2sc(Cc3ccccc3)nn12` belongs -2.32.
Then `CC(C)(C)c1ccc(OCc2ccc(C(=O)N/N=C3\CC4CC=CC34)cc2)cc1` (configuration not stated), with -0.0236.
Then `COc1ccc(C(=O)Nc2ccc(Oc3ncnc4sc(-c5ccccc5)cc34)cc2)cc1OC`, with 4.83 (active); and `COC(=O)N1CCN(c2ccc(OC)cc2)CC1`, with -0.134.
Compound `CCC(C)N1CC(C(=O)O)CC1=O` (configuration not stated) gave a z-score of -0.0459.
Then `CCCCCCC1CC(CSc2ncn[nH]2)OC1=O` (configuration not stated), with -0.0128; and `Cc1ccc(C)c(NC(=S)NNC(=O)c2csc3c2CCC(C)C3)c1` (configuration not stated), with 13.8 (active).
In turn, `S=c1[nH]nc(C2CCCCC2)n1/N=C/C(Cl)=C\c1ccccc1` showed a z-score of -0.0746.
To `COc1ccc2cc(C(=O)NCC(=O)O)sc(=O)c2c1OC` belongs 3.42 (active); to `CN1CCN(CC(=O)Nc2ccc(Oc3ccccc3)cc2)CC1`, 1.4; to `N=c1ncn(CC(O)CO)c2nc(N3CCOCC3)[nH]c12` (configuration not stated), -0.0516.
Turning to `CS(=O)(=O)N(Cc1ccccc1)c1ccc(C(=O)NC2CCCCC2O)cc1` (configuration not stated), the z-score was determined as 0.252.
Turning to `O=C(NC(=S)Nc1ccc(N2CCCC2)cc1)c1ccccc1[N+](=O)[O-]`, the z-score is 0.0592.
Then `Cc1cc(C)nc(NC(=O)c2ccc(C)c([N+](=O)[O-])c2)n1`, with -0.0674.
To `CCCC(=O)Nc1ccc(C(=O)Nc2nc(CC(=O)OCC)cs2)cc1` belongs -0.437; to `CCC(=O)n1nc(-c2cccnc2)nc1NCc1ccc(OC)cc1`, -5.08 (active).
To `O=C(Cn1c(C(F)(F)F)nc2ccccc21)OCC(=O)c1c[nH]c2ccccc12` belongs -0.594; to `O=C(CCC1CCCC1)NC1CCCCC1`, -0.0138; to `CNC(=S)NNC(=O)Cc1ccc(O)cc1`, 0.306.
In the case of `S=C1NCCOCCOCCOCCN1`, the z-score is -0.259.
Turning to `COc1ccc(C(CCNCc2ccccc2)c2ccc(F)cc2)cc1` (configuration not stated), the z-score is 1.8.
To `COC(=O)Nc1nnc(Cc2ccc(OC)cc2)s1` belongs -0.342; to `CCOC(=O)c1c(NC(=S)Nc2cccc(C)c2)sc2c1CC(C)(C)SC2`, 0.0638; to `Cc1ccc(-n2c(N)c(C(=O)NCc3cccnc3)sc2=S)cc1`, 0.285.
To `CCc1nnc(NC(=O)CSc2nnc(-c3ccccc3O)n2CC)s1` belongs -0.195; to `Cc1ccccc1C(=O)NC(=S)NCCc1ccccc1`, 6.68 (active).
With `CC1=CC(C)(C)n2c(O)c(N=NC(N)=S)c3cc(C)cc1c32`, the z-score is 1.04.
Consider `O=Cc1cn(-c2ccccc2)nc1-c1ccc2c(c1)OCCO2`, for which the z-score was found to be -1.11.
As for `CCCN(CCC)CCCOC(=O)c1ccc(Cl)cc1Cl`, the z-score is 3.95 (active).
Then `O=C(CCn1cccc1)NCc1ccc2c(c1)OCO2`, with -0.423; and `CN1CCN(S(=O)(=O)c2cccc(C(=O)Nc3nc(-c4ccccc4)cs3)c2)CC1`, with -0.528.
To `COc1ccc(Nc2nc(N)nc(CSc3nnc(N)s3)n2)cc1` belongs -0.571; to `COc1cccc(-n2c(SCC(=O)NCCC3=CCCCC3)nc3n[nH]c(C)c3c2=N)c1`, 8.62 (active).
Then `O=C(Nc1ccc(S(=O)(=O)Nc2ncccn2)cc1)c1ccc(Br)s1`, with 0.347; and `N#CC(c1cccc(Cl)c1)c1ccc2c(C(F)(F)F)cc(C(F)(F)F)nc2n1` (configuration not stated), with 10.5 (active); and `COC(=O)c1cccc(NC(=O)CSc2nnc(COc3ccccc3)n2C)c1`, with -0.736.
For `Cc1sc2ncnc(SCC(=O)NC3CC3)c2c1C`, the z-score is 0.845.
Then `COc1cccc(NC(=O)Nc2cccs2)c1`, with 1.67.
Then `CC1CCN(CCCn2c(=S)[nH]c3ccccc3c2=O)CC1`, with 0.0115; and `COc1cccc(C2C3=C(CC(C)(C)CC3=O)Nc3cc4c(cc32)OCO4)c1` (configuration not stated), with 2.12; and `Cc1cccc(N2C(=O)CS/C2=N\NC(=O)c2ccc(Br)cc2)c1C`, with 1.16.
To `CCOc1ccc(/C=C(\C#N)C(=O)Nc2cccnc2)cc1` belongs -0.416; to `CC(C)Oc1cccc(C(=O)NC(=S)Nc2cccc(NC(=O)c3ccccc3Cl)c2)c1`, -0.41; to `CN(C)CCN1C(=O)C(O)=C(C(=O)c2cc3ccccc3o2)C1c1ccc(N(C)C)cc1` (configuration not stated), -0.145.
As for `COc1cc(C=O)ccc1OS(=O)(=O)c1ccccc1[N+](=O)[O-]`, the z-score was -0.429.
Then `O=C(CNC(=S)NC(=O)c1ccccc1)c1ccccc1`, with 0.079; and `Cc1ccc2c(CC(=O)NC3CCCc4ccccc43)coc2c1` (configuration not stated), with 4.11 (active).
Then `CCCCSc1nc(N)c(NC(=O)c2ccco2)c(=O)[nH]1`, with 3.07 (active); and `NC(=O)C1CCCN(S(=O)(=O)c2ccccc2)C1` (configuration not stated), with -0.127; and `CC(C)OC(=O)C1C2C=CC3(CN(Cc4cccs4)C(=O)C13)O2` (configuration not stated), with 0.0334.
In the case of `CCOCCOc1nc2c(c(=O)n(C)c(=O)n2C)n1CCc1ccccc1`, the z-score was -0.18.
Then `O=C1C(C=NCc2ccccn2)=C(O)c2ccccc21`, with -0.00613.
Then `CCCCn1c(CN(C)Cc2ccccc2)nc2c1c(=O)n(C)c(=O)n2C`, with 0.165; and `O=C1C(Cl)=C(N2CCOCC2)C(=O)N1c1cccc(Cl)c1`, with 13.9 (active); and `CNC(=S)SCCOc1ccccc1C`, with 0.297.
Then `C/C(=N\NC(=O)c1ccc(C)cc1C)c1ccc(-n2ccnc2)cc1`, with -0.0942; and `CCOC(=O)N1CCC(N2C(=O)c3ccccc3C2Nc2ccc(C)cc2)CC1` (configuration not stated), with -0.488.
For `O=c1c2c3c(sc2nc2n1CCCC2)CCCC3`, the z-score was -0.196.
Regarding `Cc1cccc(SCc2noc(C(=O)NC(C)C)c2C(=O)O)c1`, the z-score was -0.0231.
To `Cc1ccc(NC(=O)c2cc(N3C(=O)C=CC3=O)ccc2Cl)cc1C` belongs -0.0892; to `CC(=C1C(=O)c2ccccc2C1=O)N1CCN(C/C=C/c2ccccc2)CC1`, 2.04; to `CCc1ccccc1NC(=O)CSc1nc2c(c(-c3ccco3)c1C#N)CCCC2`, 0.16.
To `CC(=O)c1nc(N2C(=O)CC(Cc3ccc(C)cc3)C2=O)sc1C` (configuration not stated) belongs -0.714; to `CCCCNC(=O)c1ccccc1Cl`, -0.135; to `O=C(CNS(=O)(=O)c1ccccc1)N1CCN(c2ccccc2)CC1`, -0.0656.
Take `CC(C)Oc1ccc(Cc2cnc(N)nc2N)cc1`: the z-score is 1.03.
To `Cc1ccc(-c2cn(-c3ccccc3)c(SCC(=O)NC3CCS(=O)(=O)C3)n2)cc1C` (configuration not stated) belongs 3.44 (active).
For `CCOC(=O)C1CCCN(C(=O)c2cn(CC(C)C)c(=O)c3cc(OC)c(OC)cc23)C1` (configuration not stated), the z-score was -0.759.
Take `Cc1cc(NS(=O)(=O)c2ccc(NC(=O)Nc3ccccc3)cc2)no1`: the z-score was 0.82.
Then `Cc1ccc(NCC(=O)Nc2cccc(S(=O)(=O)N(C)C)c2)c(Cl)c1`, with 4.79 (active).
Then `COc1ccc(/C=C/C(=O)NC(=S)Nc2cc3oc4ccccc4c3cc2OC)cc1`, with 0.0202; and `N/C(=N\OC(=O)c1ccc(Br)cc1)c1ccccc1`, with -0.37; and `CCn1c(=N)n(CC(=O)c2ccco2)c2ccccc21`, with 0.33.
Compound `CC(C)c1ccc(-c2c(C#N)c(N)nc(SCC(=O)N3CCCCC3)c2C#N)cc1` displayed a z-score of -0.019.
